Here are results for 13 compounds from PubChem BioAssay.

In assay [1] the test system is Human papillomavirus type 1a protein E7 (residues 44-93). Put plainly: HPV1a E7 fragment binders on microarrays, primary screen, biochemical, small-molecule microarray, residues 44-93, 635 nm fluorescence (AID 1108).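 Note: E7 fragment applied at 1 µg/mL in TBST for 1 h at 4 C; score combines spot fluorescence with its signal to noise ratio.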 To be noted: small-molecule microarray binding, fluorescence 635 nm; higher = more signal.
The nature of assay [2]: modulators of HCV replicon luciferase signal, primary screen, HCV replication inhibitor project, Huh7 cells, luciferase reporter (AID 1109).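 Note: huh7 hepatoma cells harbouring a luciferase neomycin HCV replicon reporter; luciferase luminescence as measure of HCV replicon replication; test concentration not given here.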 The following applies: 48 h, higher = more signal. Background: A replicon is a self-replicating genome or part of one, used to study replication in cells.
Assay [3] addresses Left-right determination factor 2 (Homo sapiens) (UniProt O00292). The assay is described as follows: LEFTY2 binders on small-molecule microarrays, primary screen, biochemical, small-molecule microarray, 635 nm fluorescence scan (AID 1110). To be noted: LEFTY2 binding, higher = more signal.
In assay [4] the target is Calmodulin-1 (Homo sapiens) (UniProt P0DP23). Put plainly: CALM1 binders on microarrays, EGTA buffer, profiling panel, biochemical, small-molecule microarray, Cy5-labelled CALM1 (AID 1111).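 Note: labelled calmodulin applied in Tris saline Tween buffer holding calcium plus EGTA and DTT.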 To be noted: Cy5-CALM1 binding fluorescence, higher = more signal.
The target is the same in assay [5]. The assay is described as follows: calcium-bound CALM1 binders on microarrays, profiling panel, artefact control for SMM control-protein annotation, biochemical, small-molecule microarray, Cy5-labelled CALM1, plus calcium (AID 1112).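 Note: score merges spot fluorescence with signal to noise from triplicate slides.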 To be noted: Cy5-CALM1 binding fluorescence, higher = more signal.
Assay [6] is described as follows: small-molecule microarray binders of probe aWnt5a, primary screen, biochemical, biotinylated probe, 635/667 nm fluorescence (AID 1113).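 Note: score merges 667 nm fluorescence intensity with signal-to-noise per printed feature.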 To be noted: higher = more signal.
The nature of assay [7]: small-molecule microarray binders of probe aShh, primary screen, biochemical, biotinylated probe, 635/667 nm fluorescence (AID 1114).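 Note: probe is biotin-labelled aShh protein from a stem cell growth factor screen; measures binding of labelled protein to compounds printed on the slide; score merges feature fluorescence at 667 nm with signal-to-noise.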 To be noted: higher = more signal.
Assay [8] can be described thus: small-molecule microarray binders of probe aNog, primary screen, biochemical, biotinylated probe, 635/667 nm fluorescence (AID 1115).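 Note: probe is biotinylated aNog protein used at 0.15 µg/mL for 1 h at 4 C; z-score combines 667 nm fluorescence of each spot with its signal to noise.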 The following applies: higher = more signal.
For assay [9], the target named is Torsin-1A-interacting protein 1 (Homo sapiens) (UniProt Q5JTV8). Put plainly: LAP1 binders from COS7 cell lysate, primary screen, small-molecule microarray, 635/667 nm fluorescence (AID 1116). To be noted: COS7-hLAP1 lysate binding, 635 nm fluorescence, higher = more signal.
Sequence of Torsin-1A-interacting protein 1 (Homo sapiens) (Q5JTV8 whole entry, looked up): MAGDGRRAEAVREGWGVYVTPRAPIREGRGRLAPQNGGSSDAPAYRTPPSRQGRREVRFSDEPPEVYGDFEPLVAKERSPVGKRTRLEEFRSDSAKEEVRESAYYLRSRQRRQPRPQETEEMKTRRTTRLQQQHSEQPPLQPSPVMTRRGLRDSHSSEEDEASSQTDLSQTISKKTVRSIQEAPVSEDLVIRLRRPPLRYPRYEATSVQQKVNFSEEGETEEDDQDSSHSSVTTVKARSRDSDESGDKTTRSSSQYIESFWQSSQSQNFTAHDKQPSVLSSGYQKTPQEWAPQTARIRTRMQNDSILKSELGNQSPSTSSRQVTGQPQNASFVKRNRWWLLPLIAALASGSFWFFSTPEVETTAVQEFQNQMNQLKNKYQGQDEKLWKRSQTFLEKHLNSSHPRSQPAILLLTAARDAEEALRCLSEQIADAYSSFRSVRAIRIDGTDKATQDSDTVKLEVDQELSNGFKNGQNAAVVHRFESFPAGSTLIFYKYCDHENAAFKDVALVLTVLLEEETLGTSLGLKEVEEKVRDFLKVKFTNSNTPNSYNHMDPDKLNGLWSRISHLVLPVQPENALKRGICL
For assay [10], the target named is Alpha-bungarotoxin (Bungarus multicinctus) (UniProt P60615). The assay is described as follows: alpha-bungarotoxin binders on microarray, profiling panel, artefact control for SMM control protein annotation, biochemical, small-molecule microarray, Alexa647 label, 635/667 nm fluorescence (AID 1117). The following applies: alpha-BTX-A647 binding fluorescence, higher = more signal.
Sequence of Alpha-bungarotoxin (Bungarus multicinctus) (P60615 whole entry, looked up): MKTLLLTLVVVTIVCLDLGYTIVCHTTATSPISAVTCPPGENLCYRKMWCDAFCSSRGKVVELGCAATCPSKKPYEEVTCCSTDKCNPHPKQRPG

Sequence of Left-right determination factor 2 (Homo sapiens) (O00292 whole entry, looked up): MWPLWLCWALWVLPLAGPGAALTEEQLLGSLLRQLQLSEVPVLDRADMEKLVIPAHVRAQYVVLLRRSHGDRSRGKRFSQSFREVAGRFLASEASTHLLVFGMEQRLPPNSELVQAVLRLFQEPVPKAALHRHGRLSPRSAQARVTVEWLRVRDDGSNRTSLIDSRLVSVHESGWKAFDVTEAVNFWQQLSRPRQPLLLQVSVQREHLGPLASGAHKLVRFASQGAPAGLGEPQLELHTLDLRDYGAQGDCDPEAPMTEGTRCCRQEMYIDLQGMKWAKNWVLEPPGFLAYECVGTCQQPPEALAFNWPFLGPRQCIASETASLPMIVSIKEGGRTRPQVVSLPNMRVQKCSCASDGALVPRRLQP

Consider `O[C@@H](Cc1ccccc1)[C@@H](/C=C/c1ccccc1)NCc1ccccc1Br`, for which the composite z-score in assay [1] is -1.16; in [3] it was -1.56; in assay [4], -0.793; in assay [5], -0.43; in [6], -0.109; in assay [7], -0.17. Moreover, the composite z-score in assay [8] is -0.445; in assay [9], -0.962; in assay [10], -0.869. This compound also yielded a z-score in [2] of -1.38.
With `O=C1O[C@H](c2ccccc2)[C@H](c2ccccc2)N2[C@H]1[C@@H](C(=O)NC[C@H](O)c1ccccc1)[C@]1(C(=O)Nc3ccc(C#CC4(O)CCCCCC4)cc31)[C@H]2c1ccccc1OCCO`, the composite z-score in assay [1] is 1.36; in assay [3], -0.0569; in assay [4], 0.9; in assay [5], 0.26; in assay [6] it was -0.145; in assay [7], 0.147. Moreover, the results for the composite z-score in [8], in assay [9] and in assay [10] were 0.52, 0.791 and 0.837, respectively. In assay [2], this compound displayed a z-score of -3.12.
On to `O=C(N1CCCCC1)[C@]1(CCS(=O)(=O)c2ccccc2)N=C(c2ccc(OCCCO)cc2)O[C@@H]1c1ccccc1`, for which the composite z-score in assay [1] stood at 0.876; in assay [3], 0.101; in [4], 1.91; in assay [5], 1.02; in assay [6], 0.055; in assay [7] it was 1.49. In addition, the composite z-score worked out at 0.56 in [8], 0.917 in assay [9] and 2.56 in assay [10]. Further, in assay [2], the z-score is -3.16.
With `CCCCN1CC=CC23O[C@@H]4C=CCCOC(=O)C4[C@H]2C(=O)N(CCCO)[C@@H]3C1=O` (stereo not given in full), the composite z-score in assay [1] is -0.73; in [3] it was -0.513; in [4], -0.479; in assay [5] it was -0.503; in assay [6], -0.196; in [7], -0.2. The composite z-score in assay [8] was -0.0784; in assay [9], -0.643; in [10], -1.13. Further, the z-score in [2] is -1.1.
Turning to `COCCOC(=O)N1C(=O)[C@@]2(c3cc(C#CCCO)ccc31)[C@H](C(=O)NC[C@H](O)c1ccccc1)[C@H]1C(=O)O[C@H](c3ccccc3)[C@H](c3ccccc3)N1[C@@H]2c1ccc(OCCO)cc1`, the composite z-score in assay [1] is 1.08; in [3], 0.532; in assay [4] it was 1.09; in assay [5], -0.191; in assay [6] it was -0.197; in assay [7], -0.23. For the same compound, the composite z-score in assay [8] was -0.456; in assay [9] it was 0.274; in [10], 0.895. In [2], the z-score is -0.646.
Regarding `C=CCC(OC(C)=O)[C@@H]1[C@@H](N(Cc2ccc(-c3cccc(C(F)(F)F)c3)o2)C(=O)Cc2ccc(OC)cc2)c2cc(OCCCO)ccc2N1C(=O)Cc1ccc(OC)cc1` (stereo not given in full), the composite z-score in [1] was -0.641; in assay [3], -0.606; in assay [4], -0.503; in assay [5] it was -1.26; in [6] it was -0.203; in assay [7], -0.0035. The composite z-score in assay [8] is -0.196; in assay [9], -0.347; in assay [10], -0.132. For the same compound, the z-score in assay [2] is -1.46.
On to `COCCOC(=O)N1C(=O)[C@@]2(c3cc(C#Cc4ccc(OC)cc4)ccc31)[C@H](C(N)=O)[C@H]1C(=O)O[C@H](c3ccccc3)[C@H](c3ccccc3)N1[C@@H]2c1ccc(O)cc1`, for which the composite z-score was -0.426 in assay [1]; -1.58 in assay [3]; -0.844 in assay [4]; 0.247 in [5]; 0.0243 in assay [6]; -0.487 in assay [7]. Also, the figures for the composite z-score in assay [8], in assay [9] and in assay [10] were 0.909, 0.127 and -1.05, respectively. Further, the z-score in assay [2] is -1.01.
As for `CN1C(=O)C2C=CC(C(O)C3=C[C@H]4C[C@@H](C3)C4(C)C)N(Nc3ccc([N+](=O)[O-])cc3[N+](=O)[O-])C2C1=O` (stereo not given in full), the composite z-score in [1] was found to be 1.41; in [3] it was 0.258; in assay [4], 1.72; in [5], 0.616; in [6], 0.0194; in assay [7], 0.223. The composite z-score turned out to be 0.836 in assay [8], 0.975 in [9] and 1.51 in assay [10]. In assay [2], this compound came in with a z-score of -0.474.
For `CC1(C)C(=O)C(c2ccccc2)=C2CN3C(=O)N(CCc4ccccc4)C(=O)C3(Cc3ccccc3)C=C21` (stereo not given), the composite z-score is 1.03 in assay [1]; -0.0283 in assay [3]; 1.03 in assay [4]; 0.9 in [5]; 0.0633 in assay [6]; 0.375 in assay [7]. Besides, the composite z-score in [8] is 0.578; in assay [9] it was -0.0882; in assay [10], 1.68. Besides, in assay [2], the z-score is -1.58.
As to `O=C1O[C@@H](c2ccccc2)[C@@H](c2ccccc2)N2[C@@H](c3ccc(O)cc3)[C@]3(C(=O)Nc4ccccc43)[C@@H](C(=O)NC[C@H](O)c3ccccc3)[C@H]12`, the composite z-score was 1.13 in [1]; 0.091 in assay [3]; 0.843 in assay [4]; 0.713 in assay [5]; -0.0659 in assay [6]; -0.0232 in assay [7]. The composite z-score was -0.0899 in assay [8], 0.137 in assay [9] and 0.262 in assay [10]. In [2], this compound gave a z-score of -0.427.
In the case of `CCCC[C@@H]1C[C@H]1[C@@H](NC(=O)c1ccccc1)c1ccccc1`, the composite z-score in assay [1] was 0.305; in [3], -0.137; in [4], -0.0221; in [5], 0.635; in [6], 0.298; in assay [7], 0.121. Further, the composite z-score was 2.11 in assay [8], -0.192 in [9] and 0.012 in assay [10]. In assay [2], this compound registered a z-score of -0.978.
Consider `CCCCC(=C=CC[C@H](O)c1ccccc1OCCO)C[C@H](O)c1cc(Cl)cc(Cl)c1O`, for which the composite z-score in assay [1] was 0.405; in assay [3], -0.408; in [4], 0.684; in assay [5], 0.466; in [6] it was -0.0445; in assay [7], 0.0278. Further, the composite z-score worked out at 0.22 in [8], 0.582 in assay [9] and 0.876 in assay [10]. The z-score in [2] was -1.18.
With `C=CCOC(=O)[C@@H]1[C@H]2C(=O)O[C@H](c3ccccc3)[C@H](c3ccccc3)N2[C@H](c2ccc(OCCOC(=O)[C@H]3C[C@H]4C(=O)N[C@@H](CC(C)C)C(=O)N4[C@H]3c3cccc(OCCO)c3)cc2)[C@@]12C(=O)Nc1ccc(I)cc12`, the composite z-score was 1.44 in assay [1]; 0.697 in assay [3]; 0.896 in assay [4]; 0.163 in [5]; -0.0721 in assay [6]; 0.337 in [7]. Besides, the composite z-score in [8] came out at 0.0852; in assay [9], 0.921; in assay [10] it was 2.52. Moreover, the z-score in assay [2] was -1.34.
